# Source: PubChem BioAssay
# Active and inactive are the calls of the source.
# Key:
# [1] = small molecules captured by biotinylated probe aFSTL3 – biochemical, small-molecule microarray, fluorescence 635/667, stem cell growth factor project, primary screen (AID 1064); settings: higher = more signal;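 note: measures binding of the biotinylated anti-FSTL3 antibody to printed compounds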
# [2] = binders from COS7 lysate, DM2A8 probe, primary screen, torsin A project, cell lysate, small-molecule microarray, fluorescence 635/667 (AID 1065); settings: higher = more signal, COS7 lysate expressing mutant human TOR1A
# [3] = small molecules captured by biotinylated probe aFGF2 – biochemical, small-molecule microarray, fluorescence 635/667, stem cell growth factor project, primary screen (AID 1067); settings: higher = more signal;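 note: measures binding of biotinylated aFGF2 protein to printed compounds on slides; z-score merges feature fluorescence and signal-to-noise across triplicate slides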
# [4] = small molecules captured by biotinylated probe aFGF10 – biochemical, small-molecule microarray, fluorescence 635/667, stem cell growth factor project, primary screen (AID 1071); settings: higher = more signal;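 note: score merges 667 nm spot intensity and signal to noise from triplicate slides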
# [5] = target: Neurogenic locus notch homolog protein 2 (Homo sapiens) (UniProt Q04721); assay: small molecules binding Notch2 protein – biochemical, small-molecule microarray, 635 nm fluorescence, stem cell growth factors, primary screen (AID 1073); settings: higher = more signal
# [6] = target: Pro-neuregulin-1, membrane-bound isoform (Homo sapiens) (UniProt Q02297); assay: small molecules binding neuregulin-1 protein – biochemical, small-molecule microarray, fluorescence 635/667, psychiatric disease protein project, primary screen (AID 1075); settings: NRG1 binding, 635 nm fluorescence, higher = more signal;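 note: score combines 667 nm spot fluorescence with signal to noise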
# [7] = system: Neuregulin-1 EGF-like domain; assay: small molecules binding NRG1 EGF domain – biochemical, small-molecule microarray, 635 nm fluorescence, primary screen (AID 1081); settings: higher = more signal;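 note: binding of the protein to compounds printed on small-molecule microarray slides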
# [8] = FRG1 expression reporter modulators in myotubes – cell-based, C2C12 myotubes, firefly/Renilla luciferase, luminescence, FRG1 inhibition for FSHD, primary screen (AID 1084); settings: FRG1 promoter luciferase, higher = more signal, called active from +8 up or from −8 down
# [9] = small molecules captured by biotinylated probe aFST – biochemical, small-molecule microarray, fluorescence 635/667, stem cell growth factor project, primary screen (AID 1086); settings: higher = more signal;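 note: score merges 667 nm fluorescence with signal-to-noise of each printed compound spot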
# [10] = binders of probe aHhip on microarray, primary screen, stem cell growth factor project, biochemical, small-molecule microarray, fluorescence 635/667 (AID 1087); settings: higher = more signal;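 note: score merges spot fluorescence at 667nm with spot signal to noise ratio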
# [11] = system: PRMT1 (protein arginine N-methyltransferase 1); assay: small molecules binding arginine methyltransferase PRMT1 – biochemical, small-molecule microarray, 635 nm fluorescence, primary screen (AID 1088); settings: higher = more signal;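 note: binding of Prmt1 protein to compounds spotted on small-molecule microarray slides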
# [12] = growth effects on S. cerevisiae YJM789 – YJM789 clinical isolate, OD600, 24 h, basal, primary screen (AID 1089); settings: higher = more signal, called active from +8 up or from −8 down;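 note: growth of clinical yeast isolate S. cerevisiae YJM 789 seeded 1000 cells per well; test concentration not given here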
# [13] = S. pombe growth modifiers, basal conditions – strain 972, OD600, 24 h, no modulator, primary screen (AID 1090);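 note: basal condition with compound alone and no growth modifier present; test concentration not given here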; settings: S. pombe 972 growth, higher = more signal, called active from +8 up or from −8 down
# [14] = budding yeast growth modifiers under rapamycin – strain BY4716, OD600, 96 h, primary screen (AID 1091); note: test concentration not given here; settings: S. cerevisiae BY4716 + rapamycin, higher = more signal, called active from +8 up or from −8 down
# [15] = target: Torsin-1A-interacting protein 2 (Homo sapiens) (UniProt Q8NFQ8); assay: small molecules binding lysate-expressed LULL1 – cell lysate, human LULL1 lysate, 635/667 nm fluorescence, primary screen (AID 1092); settings: small-molecule microarray, hLULL1 lysate binding, 635 nm fluorescence; higher = more signal;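 note: probe is lysate of COS7 cells overexpressing human LULL1; score merges per-feature 667 nm fluorescence with signal-to-noise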
# [16] = optical density change of DRC41 E. coli – strain DRC41, OD650, 24 h, E. coli filamentation project, primary screen (AID 1093);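 note: MC1000 strain lacking acrAB efflux and sulA so SOS filamentation is blocked; test concentration not given here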; settings: E. coli DRC41 growth, higher = more signal, called active from +8 up or from −8 down
# [17] = probe aLefty2 binding to arrayed compounds – biochemical, biotinylated probe, 635/667 nm fluorescence, primary screen (AID 1094); settings: small-molecule microarray, higher = more signal;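 note: score merges spot fluorescence near 667 nm with spot signal-to-noise ratio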
# [18] = system: Noggin (protein binding on small-molecule microarray); assay: small molecules binding Noggin protein – biochemical, 635/667 nm fluorescence, primary screen (AID 1095); settings: 635 nm fluorescence, higher = more signal;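 note: score merges 667 nm feature fluorescence with signal to noise over triplicate slides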
# [19] = target: Neurogenic locus notch homolog protein 3 (Homo sapiens) (UniProt Q9UM47); assay: small molecules binding NOTCH3 protein – biochemical, 635/667 nm fluorescence, primary screen (AID 1096); settings: small-molecule microarray, 635 nm fluorescence, higher = more signal
# [20] = probe aEGFR binding to arrayed compounds – biochemical, biotinylated probe, 635/667 nm fluorescence, primary screen (AID 1097); settings: small-molecule microarray, higher = more signal;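 note: probe is a biotinylated anti-EGFR antibody binding compounds printed on slides; score combines fluorescence near 667 nm and signal to noise of each spot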
# Chain of Neurogenic locus notch homolog protein 3 (Homo sapiens) (Q9UM47 whole entry, looked up): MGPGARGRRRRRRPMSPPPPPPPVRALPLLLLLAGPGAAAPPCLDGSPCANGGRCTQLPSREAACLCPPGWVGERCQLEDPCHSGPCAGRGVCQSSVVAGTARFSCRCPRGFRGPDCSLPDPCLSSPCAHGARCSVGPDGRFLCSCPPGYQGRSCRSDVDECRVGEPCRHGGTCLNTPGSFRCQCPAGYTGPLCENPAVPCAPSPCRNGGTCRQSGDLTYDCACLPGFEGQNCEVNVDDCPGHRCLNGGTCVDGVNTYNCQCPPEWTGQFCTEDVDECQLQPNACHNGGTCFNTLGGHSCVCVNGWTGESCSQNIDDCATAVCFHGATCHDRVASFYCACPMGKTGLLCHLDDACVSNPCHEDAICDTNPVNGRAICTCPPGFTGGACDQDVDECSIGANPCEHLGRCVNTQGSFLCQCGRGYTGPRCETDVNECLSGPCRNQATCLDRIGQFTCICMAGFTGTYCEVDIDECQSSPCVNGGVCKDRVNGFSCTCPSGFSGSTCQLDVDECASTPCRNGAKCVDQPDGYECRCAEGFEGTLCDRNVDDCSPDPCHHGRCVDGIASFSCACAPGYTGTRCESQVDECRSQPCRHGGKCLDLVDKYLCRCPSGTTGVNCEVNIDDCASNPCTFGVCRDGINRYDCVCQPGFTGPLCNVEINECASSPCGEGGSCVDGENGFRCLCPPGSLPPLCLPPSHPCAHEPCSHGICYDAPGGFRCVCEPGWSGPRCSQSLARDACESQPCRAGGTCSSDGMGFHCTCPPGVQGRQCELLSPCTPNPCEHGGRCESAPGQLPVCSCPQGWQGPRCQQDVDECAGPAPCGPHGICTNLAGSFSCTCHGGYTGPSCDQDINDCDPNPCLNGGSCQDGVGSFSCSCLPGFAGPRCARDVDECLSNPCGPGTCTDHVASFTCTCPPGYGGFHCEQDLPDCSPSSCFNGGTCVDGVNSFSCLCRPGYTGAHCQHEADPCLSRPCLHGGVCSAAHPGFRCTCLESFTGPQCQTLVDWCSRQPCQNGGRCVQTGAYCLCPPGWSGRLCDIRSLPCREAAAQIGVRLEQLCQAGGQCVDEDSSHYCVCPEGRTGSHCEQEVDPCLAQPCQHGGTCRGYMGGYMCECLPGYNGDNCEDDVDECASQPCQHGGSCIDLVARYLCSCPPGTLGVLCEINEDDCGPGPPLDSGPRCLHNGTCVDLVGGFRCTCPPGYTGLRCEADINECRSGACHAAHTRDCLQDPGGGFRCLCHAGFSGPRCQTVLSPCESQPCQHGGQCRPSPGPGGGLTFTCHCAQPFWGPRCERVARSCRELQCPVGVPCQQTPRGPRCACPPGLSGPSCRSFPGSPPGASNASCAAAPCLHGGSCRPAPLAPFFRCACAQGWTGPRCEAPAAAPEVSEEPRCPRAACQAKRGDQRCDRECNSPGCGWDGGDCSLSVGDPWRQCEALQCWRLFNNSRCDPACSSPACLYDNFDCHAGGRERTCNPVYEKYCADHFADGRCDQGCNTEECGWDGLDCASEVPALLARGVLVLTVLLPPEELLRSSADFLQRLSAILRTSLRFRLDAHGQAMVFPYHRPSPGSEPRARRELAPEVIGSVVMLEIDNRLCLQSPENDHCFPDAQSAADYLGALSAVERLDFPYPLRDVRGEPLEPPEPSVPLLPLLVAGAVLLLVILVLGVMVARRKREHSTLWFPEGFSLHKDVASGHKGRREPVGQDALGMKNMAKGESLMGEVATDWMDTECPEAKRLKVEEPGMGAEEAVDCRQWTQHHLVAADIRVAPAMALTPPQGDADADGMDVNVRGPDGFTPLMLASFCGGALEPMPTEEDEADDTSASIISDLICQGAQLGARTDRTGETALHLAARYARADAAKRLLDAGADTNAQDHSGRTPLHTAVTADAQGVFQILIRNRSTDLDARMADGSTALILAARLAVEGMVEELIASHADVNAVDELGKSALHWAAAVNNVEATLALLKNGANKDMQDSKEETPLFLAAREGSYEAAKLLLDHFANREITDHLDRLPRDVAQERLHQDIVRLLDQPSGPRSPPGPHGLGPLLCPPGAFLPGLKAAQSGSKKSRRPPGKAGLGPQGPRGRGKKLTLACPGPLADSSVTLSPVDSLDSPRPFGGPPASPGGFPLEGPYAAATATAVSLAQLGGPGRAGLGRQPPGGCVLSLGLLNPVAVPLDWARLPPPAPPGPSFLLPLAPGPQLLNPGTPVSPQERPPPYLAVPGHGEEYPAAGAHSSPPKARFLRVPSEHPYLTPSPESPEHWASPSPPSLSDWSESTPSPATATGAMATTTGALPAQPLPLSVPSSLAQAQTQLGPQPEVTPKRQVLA
# Chain of Neurogenic locus notch homolog protein 2 (Homo sapiens) (Q04721 whole entry, looked up, canonical isoform): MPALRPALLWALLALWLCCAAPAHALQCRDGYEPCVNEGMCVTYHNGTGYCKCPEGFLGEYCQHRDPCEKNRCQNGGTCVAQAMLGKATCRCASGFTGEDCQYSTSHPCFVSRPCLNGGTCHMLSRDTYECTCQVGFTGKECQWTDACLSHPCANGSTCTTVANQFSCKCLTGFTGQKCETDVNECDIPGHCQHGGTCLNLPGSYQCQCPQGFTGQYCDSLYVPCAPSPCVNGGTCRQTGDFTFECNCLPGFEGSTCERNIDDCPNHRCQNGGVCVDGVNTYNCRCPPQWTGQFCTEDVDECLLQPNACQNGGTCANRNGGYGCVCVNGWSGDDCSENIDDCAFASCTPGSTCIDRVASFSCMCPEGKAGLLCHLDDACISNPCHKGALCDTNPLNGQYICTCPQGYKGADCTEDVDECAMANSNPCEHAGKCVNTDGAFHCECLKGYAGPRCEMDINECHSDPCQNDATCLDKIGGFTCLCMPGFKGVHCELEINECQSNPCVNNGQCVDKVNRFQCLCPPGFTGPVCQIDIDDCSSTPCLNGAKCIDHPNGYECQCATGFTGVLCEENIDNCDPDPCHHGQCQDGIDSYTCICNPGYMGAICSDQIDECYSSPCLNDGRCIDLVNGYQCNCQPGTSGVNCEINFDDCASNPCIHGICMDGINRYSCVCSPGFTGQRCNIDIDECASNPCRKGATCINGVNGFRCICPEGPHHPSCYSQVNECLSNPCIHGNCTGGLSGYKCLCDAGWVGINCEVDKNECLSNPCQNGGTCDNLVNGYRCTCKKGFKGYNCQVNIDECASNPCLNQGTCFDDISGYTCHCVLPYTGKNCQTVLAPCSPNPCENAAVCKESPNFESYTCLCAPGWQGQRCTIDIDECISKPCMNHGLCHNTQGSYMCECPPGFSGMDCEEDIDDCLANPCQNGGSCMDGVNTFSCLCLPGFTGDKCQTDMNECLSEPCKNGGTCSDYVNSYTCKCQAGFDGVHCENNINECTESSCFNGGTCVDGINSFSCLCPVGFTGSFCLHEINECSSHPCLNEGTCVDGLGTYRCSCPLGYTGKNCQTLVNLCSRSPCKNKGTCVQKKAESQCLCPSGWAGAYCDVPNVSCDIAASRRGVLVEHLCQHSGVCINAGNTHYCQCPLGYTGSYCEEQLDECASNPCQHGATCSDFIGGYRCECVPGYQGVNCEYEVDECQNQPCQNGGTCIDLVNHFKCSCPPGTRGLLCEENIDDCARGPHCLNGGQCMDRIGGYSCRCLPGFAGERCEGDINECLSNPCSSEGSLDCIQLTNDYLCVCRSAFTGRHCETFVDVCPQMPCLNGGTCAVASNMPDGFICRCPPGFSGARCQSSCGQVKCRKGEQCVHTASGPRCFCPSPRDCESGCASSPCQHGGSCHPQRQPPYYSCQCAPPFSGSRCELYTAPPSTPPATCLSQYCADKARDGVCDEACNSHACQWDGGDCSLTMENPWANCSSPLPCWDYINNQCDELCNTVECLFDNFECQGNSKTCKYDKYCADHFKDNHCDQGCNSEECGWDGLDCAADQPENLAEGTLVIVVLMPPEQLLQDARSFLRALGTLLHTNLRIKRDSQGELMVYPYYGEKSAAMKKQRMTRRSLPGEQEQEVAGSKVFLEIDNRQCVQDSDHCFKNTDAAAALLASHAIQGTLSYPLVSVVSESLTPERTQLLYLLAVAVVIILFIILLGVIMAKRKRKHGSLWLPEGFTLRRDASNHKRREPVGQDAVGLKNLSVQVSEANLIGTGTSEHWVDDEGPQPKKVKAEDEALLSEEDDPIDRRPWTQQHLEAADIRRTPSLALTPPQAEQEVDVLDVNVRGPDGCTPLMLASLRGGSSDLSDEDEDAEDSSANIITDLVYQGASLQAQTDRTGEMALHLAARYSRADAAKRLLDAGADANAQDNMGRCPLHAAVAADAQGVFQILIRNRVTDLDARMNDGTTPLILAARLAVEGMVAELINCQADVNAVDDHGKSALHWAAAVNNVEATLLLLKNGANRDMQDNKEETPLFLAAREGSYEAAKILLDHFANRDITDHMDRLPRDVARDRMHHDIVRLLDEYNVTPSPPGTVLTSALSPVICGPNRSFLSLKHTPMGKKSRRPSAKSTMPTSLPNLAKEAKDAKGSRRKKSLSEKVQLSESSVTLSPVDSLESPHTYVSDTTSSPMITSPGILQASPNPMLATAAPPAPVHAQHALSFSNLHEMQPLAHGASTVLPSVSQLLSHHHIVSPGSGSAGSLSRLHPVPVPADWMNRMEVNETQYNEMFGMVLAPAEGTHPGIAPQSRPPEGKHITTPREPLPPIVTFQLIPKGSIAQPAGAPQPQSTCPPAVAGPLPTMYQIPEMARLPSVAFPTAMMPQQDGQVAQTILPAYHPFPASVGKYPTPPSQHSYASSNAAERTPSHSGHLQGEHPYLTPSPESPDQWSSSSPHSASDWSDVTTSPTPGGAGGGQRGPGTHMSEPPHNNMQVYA
SMILES,composite z-score [1],composite z-score [2],composite z-score [3],composite z-score [4],composite z-score [5],composite z-score [6],composite z-score [7],z-score [8],composite z-score [9],composite z-score [10],composite z-score [11],z-score [12],z-score [13],z-score [14],composite z-score [15],z-score [16],composite z-score [17],composite z-score [18],composite z-score [19],composite z-score [20]
O=C(N1CCCCC1)[C@@]1(CCS(=O)(=O)c2ccccc2)COC(c2ccc(OCCCO)cc2)=N1,1.02,1.92,0.237,0.253,1.03,1.06,1.32,-3.51 (inactive),0.937,0.0972,1.54,-0.612 (inactive),-1.25 (inactive),-0.0556 (inactive),2.84,1.23 (inactive),0.369,1.04,0.841,0.219
C=CCN1Cc2ccccc2[C@H]2OC(c3ccc(OCCCO)cc3)=N[C@@]2(CC=C)C1=O,0.451,0.169,0.0188,-0.177,1.12,1.44,1.42,-2.18 (inactive),0.633,0.0401,1.53,-3.05 (inactive),-7.01 (inactive),-0.397 (inactive),3.21,0.763 (inactive),0.185,1.55,0.979,0.168
COCCOC(=O)N1C(=O)[C@@]2(c3ccccc31)[C@H](C(=O)N1CCN(c3ncccn3)CC1)[C@H]1C(=O)O[C@H](c3ccccc3)[C@H](c3ccccc3)N1[C@@H]2c1ccc(O)cc1,0.149,0.0128,-0.0136,0.879,0.186,1.36,0.335,-0.79 (inactive),-0.0574,0.0523,1.55,0.232 (inactive),1.07 (inactive),1.72 (inactive),2.25,1.48 (inactive),-0.122,0.161,0.679,-0.184
C=CCNC(=O)[C@H]1[C@@H]2C(=O)O[C@@H](c3ccccc3)[C@@H](c3ccccc3)N2[C@@H](c2ccc(O)cc2)[C@]12C(=O)Nc1ccc(C#CC3(O)CCCCCC3)cc12,0.0935,1.01,-0.0293,0.254,-0.459,0.865,0.718,-0.246 (inactive),0.168,0.312,1.55,-0.494 (inactive),0.369 (inactive),0.335 (inactive),3.03,-1.08 (inactive),-0.0953,1.09,0.354,-0.0896
C[N+](C)(C)CCCC[C@@H]1NC(=O)[C@H]2C[C@@H](C(=O)NCCCCCCN)[C@@H](c3ccc(O)cc3)N2C1=O,0.239,0.713,0.0797,0.575,1.27,1.99,1.09,-0.194 (inactive),0.901,0.373,1.26,0.731 (inactive),-1.51 (inactive),1.13 (inactive),1.57,0.766 (inactive),0.265,-0.232,0.64,0.155
COC(=O)c1c(CC[C@@H](CO)NC(=O)N[C@H](Cn2cc(C3(O)CCCCC3)nn2)C(C)C)oc(C(C)=O)c1C(=O)OC,-0.413,0.945,-0.003,0.815,0.759,0.759,1.07,0.324 (inactive),0.253,-0.0237,1.57,-0.325 (inactive),-2.39 (inactive),0.0762 (inactive),1.12,1.66 (inactive),-0.0437,1.86,1.08,0.0274
COC(=O)[C@@]1(Cc2ccc(F)cc2)[C@H]2c3cc(C(=O)N4CCCC4)n(CCc4ccc(O)c(O)c4)c3C[C@H]2CN1C(=O)c1ccccc1,1.41,0.109,0.57,0.146,1.38,2.3,1.29,0.332 (inactive),1.05,2.44,-0.522,1.34 (inactive),1.16 (inactive),1.96 (inactive),3.22,-0.469 (inactive),1.17,-0.97,-1.04,0.978
COc1ccc(CN(C2=CC[C@@]3(C(N)=O)C(=O)C(Cl)=C(Cl)C(=O)[C@@]3(C#N)C2)S(=O)(=O)c2ccc(Br)cc2)cc1,-0.181,-0.0483,-0.0657,0.497,0.765,0.914,1.11,-0.991 (inactive),0.343,0.0176,-0.196,-1.62 (inactive),-2.63 (inactive),-0.266 (inactive),3.31,1.29 (inactive),0.0496,-0.0701,-0.366,-0.111
C=CCOC(=O)[C@H]1[C@@H]2C(=O)O[C@@H](c3ccccc3)[C@@H](c3ccccc3)N2[C@@H](c2ccc(OCCOC(=O)[C@H]3C[C@H]4C(=O)N[C@@H](CCCCNC(C)=O)C(=O)N4[C@H]3c3ccc(O)cc3)cc2)[C@]12C(=O)Nc1ccccc12,-0.0493,0.498,-0.0736,0.0817,0.307,0.285,0.999,-1.15 (inactive),0.352,-0.0994,1.54,-5.42 (inactive),-1.54 (inactive),0.491 (inactive),2.27,3.05 (inactive),0.0557,1.63,0.991,-0.0509
CCCCCCCCCCC(O)C1C=CC2C(=O)N(C)C(=O)C2N1Nc1ccc([N+](=O)[O-])cc1[N+](=O)[O-] (stereo not given),-0.222,-0.254,0.0772,0.131,1.55,1.12,0.975,0.262 (inactive),0.839,-0.0994,0.195,0.766 (inactive),0.637 (inactive),1.35 (inactive),3.02,-1.68 (inactive),0.379,-0.894,1.1,0.153
COc1cc2c(cc1O)C(C)N(Cc1ccc([N+](=O)[O-])o1)CC2 (stereo not given),0.182,0.731,-0.0138,1.15,1.3,1.53,1.08,0.11 (inactive),0.401,0.28,1.56,-0.337 (inactive),-3.24 (inactive),-1.57 (inactive),1.74,-0.741 (inactive),0.136,0.142,1.07,0.174
O=C(CS)NCCCCCNC(=O)[C@@H]1C[C@@H]2C(=O)N3CCC[C@H]3C(=O)N2[C@@H]1c1cccc(OCCO)c1,0.511,1.59,-0.106,0.051,-0.377,1.19,1.43,0.174 (inactive),-0.599,-0.166,1.07,0.147 (inactive),0.793 (inactive),-0.153 (inactive),2.74,-1.01 (inactive),-0.0998,0.102,0.0995,-0.0828
O=C(NCC(F)(F)F)[C@@H]1c2ccccc2C(=O)N(Cc2ccccc2C(F)(F)F)[C@H]1c1ccc(CO)cc1,0.597,-0.0704,-0.156,0.424,-0.169,0.997,1.3,-1.49 (inactive),-0.181,0.113,0.928,-0.268 (inactive),-0.205 (inactive),-0.503 (inactive),1.28,0.31 (inactive),-0.062,-0.416,-0.258,-0.274
CCCC[C@@H]1C[C@H]1[C@@H](NC(=O)c1cccs1)c1ccc(C(F)(F)F)cc1,0.211,-0.0988,-0.0783,-0.618,-0.845,-0.265,-0.743,-0.878 (inactive),0.0353,0.948,0.183,1.19 (inactive),1.01 (inactive),-0.0454 (inactive),-0.683,-1.72 (inactive),-0.0009,-0.345,-0.182,-0.168
COCC1=C2[C@@H](CCc3ccccc3)OB(O)C[C@@H]2[C@@H]2C(=O)C=CC(=O)[C@@H]2C1,-0.265,0.42,-0.051,0.328,0.386,0.404,0.952,-0.632 (inactive),0.182,-0.0708,1.57,0.506 (inactive),-2.86 (inactive),-0.288 (inactive),1.32,-0.224 (inactive),-0.143,0.883,1.12,-0.106
O=C1O[C@H](c2ccccc2)[C@H](c2ccccc2)N2[C@H]1[C@@H](C(=O)N1CCN(c3ncccn3)CC1)[C@]1(C(=O)Nc3ccc(C#CC4(O)CCCCCC4)cc31)[C@H]2c1ccc(OCCO)cc1,0.696,0.968,0.0583,1.2,1.52,2.25,1.22,1.8 (inactive),2.45,0.334,1.53,2.89 (inactive),1.42 (inactive),5.4 (inactive),3.79,-0.409 (inactive),1.19,1.68,1.08,0.471
Cc1ccc(S[C@]2(C(=O)NCC(F)(F)F)CC(=O)N(C3CCCCC3)[C@@H]2c2ccc(CO)cc2I)cc1,-0.203,0.0659,0.0464,0.594,1.18,0.405,1.18,-2.91 (inactive),0.233,0.213,1.54,-0.332 (inactive),-0.692 (inactive),1.23 (inactive),2.82,0.312 (inactive),0.171,0.456,1.14,0.0516
CC(C)(C)OC(=O)CC[C@]1(C(=O)NCc2ccccc2)N=C(c2ccc(OCCCO)cc2)O[C@H]1c1ccccc1CN=[N+]=[N-],-0.0386,0.357,0.119,0.618,1.55,1.22,1.31,-2.07 (inactive),1.48,-0.0296,1.54,0.133 (inactive),0.0256 (inactive),0.176 (inactive),3.46,0.868 (inactive),0.214,1.2,1.05,0.134
COC(=O)c1cn(C[C@@H](Cc2ccccc2)NC(=O)N[C@H](CO)CCc2oc(C(C)=O)c(C(=O)OC)c2C(=O)OC)nn1,-0.695,0.603,-0.0602,0.757,0.5,0.165,1.21,-0.776 (inactive),0.232,0.0274,0.999,0.0017 (inactive),-0.814 (inactive),-0.338 (inactive),0.985,1.01 (inactive),-0.147,0.921,1.06,0.084
